We go through 40 molecules from PubChem BioAssay.

Records with an inconclusive call do not appear. Activity calls are given as the source filed them.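 The calls were made as follows, unless noted: active = inhibition over a set limit, the all-compound mean plus 3 SD, in both replicate runs; inconclusive = over that limit in just one replicate run; inactive = at or under that limit in both runs.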

The nature of one experiment: viability of PTEN-null HCT116 cells – cell-based, HCT116 clonal line, CellTiter-Glo, pilot screen (AID 824;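 active = viability at or below 27.92% in each of two runs, the all-compound median minus 4 SD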;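 also: 0% = 20 µM Hyamine control and 100% = vehicle cell control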). The conditions noted are these: HCT116 PTEN-deleted viability, 60 h, at 10 µM, stronger effect = lower value.
Consider `Cn1c(Cn2c(=O)sc3ccccc32)nnc1SCC(=O)NCc1ccco1`, for which the viability (usually a read-out of living cells in per cent, often relative to untreated cells) is 104% (inactive).
`CCOC(=O)N1CCN(C(=O)c2ccccc2NC(=O)COc2ccccc2C)CC1`: the viability is 82.2% (inactive).
Consider `CCCCS(=O)(=O)/C=C\C=C/S(=O)(=O)CCCC`, for which the viability is 1.36% (active).
Still for that read-out and setting: under `CC(=O)Oc1c2occc2cc2ccc(=O)oc12` stands 90.5% (inactive).
In the case of `COc1ccc(Br)cc1C1CC(=O)N2CN(Cc3ccccc3)CSC2=C1C#N` (stereo not given), the viability is 87.5% (inactive).
For the molecule `Cc1nn(-c2ccccc2)c2c1C(c1ccccc1)C(C#N)=C(N)O2` (stereo not given), the viability is 87.8% (inactive).
On the same count and under the same terms, under `COc1ccc2cc(CCNC(=O)C3CCCC3)c(=O)[nH]c2c1` stands 98.5% (inactive).
Still for that read-out and setting: under `COc1ccc2nc(NC(=O)C3COc4ccccc4O3)sc2c1` (stereo not given) stands 91.7% (inactive).
For `O=C(CSCC(=O)N1CCOCC1)Nc1nc(-c2ccc3c(c2)OCO3)cs1`, the viability was 97.3% (inactive).
For the molecule `COC(=O)c1c(C(=O)OC)c2n(c1C)Cc1ccccc1C2`, the viability was 90.2% (inactive).
As to `CC(=O)Nn1cc2c(=O)n(C)c(=O)n(C)c2c1`, the viability is 99.7% (inactive).
Take `O=C(NCCc1ccccc1)c1ccc(Br)o1`: the viability was 103% (inactive).
Regarding `O=C(O)CN(Cc1ccco1)S(=O)(=O)c1ccccc1`, the viability was 98.3% (inactive).
Take `CC1CN(CCC(=O)Nc2ccc3c(c2)CCC3)CC(C)O1` (stereo not given): the viability is 93% (inactive).
Regarding `Cc1cc(C)n2nc(SCC(=O)Nc3ccc(F)cc3)nc2n1`, the viability is 98.5% (inactive).
As to `COCCNC(=O)CN(c1cc(C(F)(F)F)ccc1Cl)S(C)(=O)=O`, the viability was 97.5% (inactive).
Take `CCN(CC)S(=O)(=O)c1cc(C(=O)Nc2ccc(Cl)cn2)ccc1C`: the viability is 74.2% (inactive).
With `O=C(CCNS(=O)(=O)c1cccc2nsnc12)NCCc1ccccc1`, the viability is 97.6% (inactive).
Consider `Clc1ccccc1CSc1nnc(-c2cccnc2)n1Cc1ccco1`, for which the viability was 91% (inactive).
For `COc1ccc(-c2nnc(SCC(=O)NC(C)c3ccccc3)o2)cc1OC` (stereo not given), the viability is 96% (inactive).
With `O=c1c2ccccc2ncn1-c1ccc2c(c1)OCCO2`, the viability was 94% (inactive).
`CC(=O)Nc1ccc(NC2(C)C(=O)c3ccccc3C2=O)cc1`: the viability is 102% (inactive).
As to `C=CCNC(=O)COc1ccc(Br)cc1Cl`, the viability is 91.2% (inactive).
Take `COc1ccccc1N1CCN(Cc2cc(Br)c(O)c3ncccc23)CC1`: the viability is 6.17% (active).
Regarding `O=C(CNC(=O)c1cnccn1)Nc1ccc(F)c(F)c1F`, the viability is 92.8% (inactive).
Still for that read-out and setting: with `CCCC(=O)c1ccc(N2CCOCC2)c(F)c1` the figure was 98.2% (inactive).
Turning to `O=C(NCc1ccc(Cl)c(Cl)c1)c1ccco1`, the viability was 84.9% (inactive).
In the case of `O=C(NCC1CCCO1)C1CC(=O)N(c2ccc(F)c(Cl)c2)C1` (stereo not given), the viability was 94.1% (inactive).
For `COC(=O)CCC(=O)Nc1ccc(NC(=O)CCC(=O)OC)cc1`, the viability was 96.9% (inactive).
Still for that read-out and setting: under `CCc1c(C)nc2[nH]nc(-c3ccccc3)n2c1=O` stands 99.1% (inactive); under `COC(=O)C1=CN(CC2CCCO2)C=C(C(=O)OC)C1c1ccsc1` (stereo not given), 97.5% (inactive); under `COc1cccc(-n2c(Cc3cc(=O)[nH]c(=O)[nH]3)nnc2SCC(=O)N2CCCCC2)c1`, 96.8% (inactive).
On to `CCOc1ccc(N(CC(=O)Nc2nccs2)S(=O)(=O)c2c(C)noc2C)cc1`, for which the viability is 89.1% (inactive).
On the same count and under the same terms, with `CC(Oc1ccc(Cl)cc1Cl)C(=O)NCCN1CCOCC1` (stereo not given) the figure was 97.5% (inactive); with `Nc1nonc1C(=O)NCCc1ccccc1`, 99.6% (inactive); with `CCCCn1c(CN2CCN(C(=O)c3ccco3)CC2)nc2c1c(=O)n(C)c(=O)n2C`, 98% (inactive).
For `COc1ccc(CCNC(=O)CCNS(=O)(=O)c2cccc3nsnc23)cc1OC`, the viability was 97.2% (inactive).
Regarding `CC(=O)Nc1cc2c(cc1C(=O)c1ccccc1)OCCO2`, the viability was 92.9% (inactive).
In the case of `Cc1cc(C)c2c3c(c(-c4ccccc4)n2n1)c(=O)n(C)c(=O)n3C`, the viability is 94% (inactive).
Still for that read-out and setting: under `CCOC(=O)NC(Nc1cc(C)ccn1)(C(F)(F)F)C(F)(F)F` stands 100% (inactive).

Another experiment in a line: RAM pathway blockade in budding yeast – dse1pr::URA3 reporter, 5-FOA selection, pilot screen (AID 869).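 Also: 0% = DMSO wells with no growth and 100% = 10 µM 1-NA-PP1 with full growth; RAM network block rescues cells from 5-FOA so hits raise OD615 growth.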 The conditions noted are these: S. cerevisiae dse1pr::URA3 5-FOA growth, OD615, 2 d; at 10 µM; stronger effect = higher value; strain carries analog-sensitive mutant Cbk1 kinase.
Regarding `Cn1c(Cn2c(=O)sc3ccccc32)nnc1SCC(=O)NCc1ccco1`, the inhibition (commonly the relative decrease from the control value, in per cent) is 1.93% (inactive).
Consider `CCOC(=O)N1CCN(C(=O)c2ccccc2NC(=O)COc2ccccc2C)CC1`, for which the inhibition is 1.29% (inactive).
Turning to `CCCCS(=O)(=O)/C=C\C=C/S(=O)(=O)CCCC`, the inhibition is -0.535% (inactive).
Take `CC(=O)Oc1c2occc2cc2ccc(=O)oc12`: the inhibition was 0.425% (inactive).
As for `COc1ccc(Br)cc1C1CC(=O)N2CN(Cc3ccccc3)CSC2=C1C#N` (stereo not given), the inhibition was 2.63% (inactive).
With `Cc1nn(-c2ccccc2)c2c1C(c1ccccc1)C(C#N)=C(N)O2` (stereo not given), the inhibition is 2.24% (inactive).
On the same count and under the same terms, under `COc1ccc2cc(CCNC(=O)C3CCCC3)c(=O)[nH]c2c1` stands 1.08% (inactive).
With `COc1ccc2nc(NC(=O)C3COc4ccccc4O3)sc2c1` (stereo not given), the inhibition is 2.08% (inactive).
For the molecule `O=C(CSCC(=O)N1CCOCC1)Nc1nc(-c2ccc3c(c2)OCO3)cs1`, the inhibition was 0.47% (inactive).
On to `COC(=O)c1c(C(=O)OC)c2n(c1C)Cc1ccccc1C2`, for which the inhibition was 1.85% (inactive).
On to `CC(=O)Nn1cc2c(=O)n(C)c(=O)n(C)c2c1`, for which the inhibition was 1.68% (inactive).
In the case of `O=C(NCCc1ccccc1)c1ccc(Br)o1`, the inhibition is 0.77% (inactive).
Consider `O=C(O)CN(Cc1ccco1)S(=O)(=O)c1ccccc1`, for which the inhibition was 2.67% (inactive).
With `CC1CN(CCC(=O)Nc2ccc3c(c2)CCC3)CC(C)O1` (stereo not given), the inhibition was 0.995% (inactive).
Regarding `Cc1cc(C)n2nc(SCC(=O)Nc3ccc(F)cc3)nc2n1`, the inhibition is 2.25% (inactive).
`COCCNC(=O)CN(c1cc(C(F)(F)F)ccc1Cl)S(C)(=O)=O`: the inhibition was 3.02% (inactive).
In the case of `CCN(CC)S(=O)(=O)c1cc(C(=O)Nc2ccc(Cl)cn2)ccc1C`, the inhibition was 1.1% (inactive).
Regarding `O=C(CCNS(=O)(=O)c1cccc2nsnc12)NCCc1ccccc1`, the inhibition is 0.11% (inactive).
Turning to `Clc1ccccc1CSc1nnc(-c2cccnc2)n1Cc1ccco1`, the inhibition is 1.38% (inactive).
For `COc1ccc(-c2nnc(SCC(=O)NC(C)c3ccccc3)o2)cc1OC` (stereo not given), the inhibition was 1.04% (inactive).
`O=c1c2ccccc2ncn1-c1ccc2c(c1)OCCO2`: the inhibition is 0.6% (inactive).
For `CC(=O)Nc1ccc(NC2(C)C(=O)c3ccccc3C2=O)cc1`, the inhibition was 1.94% (inactive).
On the same count and under the same terms, with `C=CCNC(=O)COc1ccc(Br)cc1Cl` the figure was 1.36% (inactive); with `COc1ccccc1N1CCN(Cc2cc(Br)c(O)c3ncccc23)CC1`, -0.8% (inactive); with `O=C(CNC(=O)c1cnccn1)Nc1ccc(F)c(F)c1F`, 2.68% (inactive).
As to `CCCC(=O)c1ccc(N2CCOCC2)c(F)c1`, the inhibition is -0.25% (inactive).
For the molecule `O=C(NCc1ccc(Cl)c(Cl)c1)c1ccco1`, the inhibition is 1.23% (inactive).
For the molecule `O=C(NCC1CCCO1)C1CC(=O)N(c2ccc(F)c(Cl)c2)C1` (stereo not given), the inhibition was 1.5% (inactive).
`COC(=O)CCC(=O)Nc1ccc(NC(=O)CCC(=O)OC)cc1`: the inhibition was 1.73% (inactive).
On the same count and under the same terms, under `CCc1c(C)nc2[nH]nc(-c3ccccc3)n2c1=O` stands 1.69% (inactive); under `COC(=O)C1=CN(CC2CCCO2)C=C(C(=O)OC)C1c1ccsc1` (stereo not given), 0.125% (inactive).
Still for that read-out and setting: under `COc1cccc(-n2c(Cc3cc(=O)[nH]c(=O)[nH]3)nnc2SCC(=O)N2CCCCC2)c1` stands 1.77% (inactive).
As for `CCOc1ccc(N(CC(=O)Nc2nccs2)S(=O)(=O)c2c(C)noc2C)cc1`, the inhibition was 1.25% (inactive).
With `CC(Oc1ccc(Cl)cc1Cl)C(=O)NCCN1CCOCC1` (stereo not given), the inhibition is -0.29% (inactive).
Still for that read-out and setting: under `Nc1nonc1C(=O)NCCc1ccccc1` stands 0.71% (inactive).
Still for that read-out and setting: under `CCCCn1c(CN2CCN(C(=O)c3ccco3)CC2)nc2c1c(=O)n(C)c(=O)n2C` stands 0.905% (inactive); under `COc1ccc(CCNC(=O)CCNS(=O)(=O)c2cccc3nsnc23)cc1OC`, 0.305% (inactive).
On to `CC(=O)Nc1cc2c(cc1C(=O)c1ccccc1)OCCO2`, for which the inhibition was 1.35% (inactive).
Take `Cc1cc(C)c2c3c(c(-c4ccccc4)n2n1)c(=O)n(C)c(=O)n3C`: the inhibition is 2.26% (inactive).
For the molecule `CCOC(=O)NC(Nc1cc(C)ccn1)(C(F)(F)F)C(F)(F)F`, the inhibition is 0.28% (inactive).
